Lassa entry inh: Lassa virus entry inhibition; Lassa virus pseudotype entry inhibition, cell reporter; Potency, µM (series often up to 37.9 µM), for inactives: at the top dose activity change, negative = inhibition, actives largely listed as inhibitors; 300,000 compounds, 1.2% hits; AID 540256; calls by dose curve; tested in HEK293 cells; also: potency is read from the fitted curve at half-maximal effect; % is scaled to controls: 0 for no effect and ±100 for the full control effect; nearly all actives have a fitted effect of over 50% in size
Marburg entry inh: blocks Marburg virus binding to or entry into cells; Potency, µM (highest dose often 37.8 µM), without a hit: at the highest dose activity change, negative = inhibition, hits mostly inhibitors; AID 540276; 300,000 compounds, 1.8% hits; Marburg virus pseudotyped entry inhibition, cell reporter; calls by dose curve; tested in HEK293 cells; also: potency is read from the fitted curve at half-maximal effect; % is scaled to controls: 0 for no effect and ±100 for the full control effect
Cycloheximide cs: counter-screen for Shiga toxin inhibitors: cycloheximide protein synthesis inhibition. max response, %. cell reporter, cycloheximide protein synthesis inhibition counterscreen. 300,000 compounds, 12% hits; in the data active = max response mostly above about 13%, no sharp cut-off; inactive = mostly below about 14%; also: read at 38.3 µM for the half of the compounds with a filed dose; 0% is about no effect
Pf growth 96h: P. falciparum growth inhibition at 96 hour, primary screen for plastid delayed-death inhibitors | P. falciparum luciferase reporter growth, 96 h | Potency, µM (top dose mostly 28.7 µM), for inactives: at the top dose activity change, negative = inhibition, hits mostly inhibitors | 320,000 compounds, 6.9% hits | AID 504834; also: potency is read from the fitted curve at half-maximal effect; % is scaled to controls: 0 for no effect and ±100 for the full control effect
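Infected RBCs, 2% Hct / 0.05% parasitemia final; luciferase-reporter P. falciparum; cpd 96 h, 37 C, 5% CO2; luciferase detection reagent; luminescence.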
Pf growth 48h: inhibits P. falciparum growth in the first generation, 48 h; P. falciparum luciferase growth in erythrocytes, 48 h; Potency, µM (top dose mostly 28.7 µM), for inactives: top-dose activity change, negative = inhibition, usual class: inhibitors; 310,000 compounds, 5.9% hits; AID 504832; also: potency is read from the fitted curve at half-maximal effect; % is scaled to controls: 0 for no effect and ±100 for the full control effect
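Luminescence readout; reporter = integrated firefly luciferase in P. falciparum. RBC culture at 2% hematocrit, 0.1% parasitemia final, 37 C/5% CO2; decreased signal taken as growth inhibition.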
Shiga toxin inh: Shiga toxin inhibition | Vero cells, Shiga toxin protein synthesis inhibition reporter | inhibition, % at 38.7 µM | 290,000 compounds, 9.2% hits; in the data active = inhibition mostly above about 28%, no sharp cut-off; inactive = mostly below about 43%; also: 0% is about no effect
Starred values were filed as active, the others as inactive; ? = inconclusive; · = no result given; [ ] = another dose, or the depositor's remark. Rows were chosen to be rich in hits. Some 19% of all compounds tested hit in one or more screens of this group. Unless noted, calls follow the shape of the dose curve; as a rule, active = well fitted inhibition curve with a large enough effect; inconclusive = small, poorly fitted or top-dose-only effect, or another doubt; inactive = no such curve, though single readings can be large or run the other way.

SMILES	Lassa entry inh	Marburg entry inh	Cycloheximide cs	Pf growth 96h	Pf growth 48h	Shiga toxin inh
S=C(Nc1ccccc1)Nc1ccc(Br)cn1	13%	-3%[46.1 µM]	-2	-11%	7%	22
Cc1ccc(OCCSc2nc3ccc(NC(=O)c4ccco4)cc3s2)cc1	-11%[46.1 µM]	12%[46.1 µM]	·	·	·	·
Cc1ccccc1C(=O)Nc1ccc2c(c1)OCCO2	·	·	18*	?	194%	20
CCn1c(SCC#N)nc2c(c1=O)C1(CCCC1)Cc1ccccc1-2	-12%	?	-1	-28%	-25%	-20
Cc1cccc(CSc2nnc(-c3ccco3)n2C)c1	-1%	?	22*	·	-24%	42
CC[C@H](C)[C@H](NC(=O)OCc1ccccc1)C(=O)OCC(=O)N(C)CC(=O)Nc1ccccc1Cl	4%	-2%	·	79%	12%	·
O=C(NNC(=O)c1cccs1)c1ccc(Cl)cc1	-3%[46.1 µM]	34%	19*	?	53%	24
Clc1ncccc1-c1nnn(-c2ccccc2Br)n1	·	·	34*	134%	104%	73*
CN1CCN(C(=O)CCCN2C(=O)/C(=C/c3ccccc3)SC2=S)CC1	?	?	1	?	?	13
CCOCCCNC(=O)CN1C(=O)CSc2ccc(S(=O)(=O)N3CCOCC3)cc21	·	·	-1	-1%	-24%	-10
Cc1nc2c(=O)n(C)c(=O)n(C)c2nc1Cl	?	8.2µM*	-7	4%	10%	-13
CC1CCCC(C)N1CCCNC(=O)c1ccc2nc(N3CCCCC3)sc2c1 (centres undefined)	·	·	18*	?	?	59*
O=C(c1cc(COc2ccc3ncccc3c2)on1)N1CCCC(O)C1 (centres undefined)	-5%[46.1 µM]	-18%[46.1 µM]	3	?	49%	10
COc1cccc(NC(=O)C2CC(=O)N(Cc3ccc(C)cc3)C2)c1 (centres undefined)	·	·	6	-20%	-17%	13
Cc1ccc(C(=O)C[n+]2cccc(C(N)=O)c2)cc1	16%	1%[46.1 µM]	-1	18%	15%	2
CC1CC(C)(C)NC(=S)N1CCC(=O)Nc1ccc2c(c1)OCCO2 (centres undefined)	3.5µM*	11µM*	13	1.5µM*	-21%	-10
O=C(Nc1ccc(F)c(Cl)c1)C1CC(=O)n2c(nc3ccccc32)N1 (centres undefined)	?	7%[46.1 µM]	5	20%	4.7µM*	58
C[C@H](NC(=O)c1ccco1)C(=O)Nc1ccc(S(=O)(=O)N2CCCC2)cc1	-5%	?	-4	-29%	·	-15
COc1ccc(N(CC(=O)NN=C2CCCC2)S(=O)(=O)c2ccccc2)cc1Cl	-6%	-25%	-3	?	7%	2
Cc1cccc2c1NC(=O)C2(c1ccc(O)cc1)c1ccc(O)cc1	-13%	-11%	-2	187%	?	-4
O=C(Nc1ccc(S(=O)(=O)N2CCCCCC2)cc1)c1ccco1	?	?	23*	?	?	40*
CSc1nc(O)c(Nc2ccccc2)c(=O)[nH]1	11%[46.1 µM]	6%[46.1 µM]	·	·	·	·
COc1ccc(OCC(=O)NC2CC(C)(C)NC(C)(C)C2)cc1	0%	-5%	31*	?	46%	59
CS(=O)(=O)N(CC(=O)N1CCN(Cc2ccccc2)CC1)c1cccc([N+](=O)[O-])c1	6%[46.1 µM]	21%[46.1 µM]	1	2.9µM*	?	-9
COc1ccc(CCNC(=O)CCCc2ccccc2)cc1	5%[46.1 µM]	3%[46.1 µM]	1	10µM*	7%	·
SMILES	Lassa entry inh	Marburg entry inh	Cycloheximide cs	Pf growth 96h	Pf growth 48h	Shiga toxin inh
COc1ccc(CCNCc2ccc(OCC(=O)N3CCCCC3)c(OC)c2)cc1OC	22%	9%[46.1 µM]	-2	-6%[5.75 µM]	-17%	1
c1ccc(Sc2ncnc3ccccc23)cc1	27%	-13%[14.2 µM]	12*	?	?	36
O=C(NCCc1ccc(F)cc1)c1ccncc1	-2%[46.1 µM]	?	16*	3%	12%	87*
O=C(CCN1C(=O)c2ccccc2C1=O)Nc1ccc(-c2nc3ccccc3s2)cc1	?	?	33*	1.3µM*	40%	110*
Cc1nc(-c2ccc3c(c2)OCO3)cs1	21%	9%	16*	127%	44%	43*
CCCCCCn1c(O)c(C=NCCN2CCOCC2)c(=O)[nH]c1=O	1%	-1%	-3	-9%	0%	-4
CC(=O)Nc1cccc(/C(C)=N/NC(=O)c2ccc(Cl)cc2Cl)c1	8%[46.1 µM]	2%[46.1 µM]	15	1%	40%	34
COc1cc(C(=O)Nc2ccc(-n3cnnn3)c(C)c2)cc(OC)c1OC	0%	26%	-2	?	-6%	-5
Nc1nc(N)c2sc3nc4c(cc3c2n1)CCC4	2%	7%	25*	·	57%	52
COC(=O)Cn1c(SCCOc2ccccc2Cl)nc2ccccc21	-31%[46.1 µM]	-3%[46.1 µM]	·	·	·	·
CC(NC(=O)Nc1ccc(Cl)c(Cl)c1)C(c1ccccc1)N1CCOCC1 (centres undefined)	?	?	2	5.2µM*	?	-13
Cc1ccc(C)c(SCC(=O)NCC(c2ccco2)N2CCCCC2)c1 (centres undefined)	?	13µM*	·	?	?	·
O=C(/C=C/c1ccc(Cl)c(Cl)c1)NCCCn1ccnc1	8%[46.1 µM]	?	25*	?	2%	51*
CSc1nccc(NC(=O)c2cccc(Br)c2)n1	-2%[46.1 µM]	?	23*	40%	-16%	35
N#CC1CCCc2c1[nH]c1ccc([N+](=O)[O-])cc21 (centres undefined)	?	10µM*	4	-13%	8%	-12
O=C(OCc1cccc(C(F)(F)F)c1)c1ccc(-c2nnn(Cc3ccc(F)cc3)n2)cc1	?	5%[46.1 µM]	·	·	·	·
CN(O)/C=N/C(=S)Nc1ccc(Cl)cc1Cl	·	·	9	10%	-3%	14
Cc1ccc(OCCN(C)C(=O)C2CCC(=O)N(CC3CCCCC3)C2)cc1 (centres undefined)	·	·	-3	?	?	10
NC(=O)c1cn(Cc2c(F)cccc2F)nn1	13%	?	0	32%	-1%	1
CC(Sc1nc2ccccc2c(=O)n1CC1CCCO1)C(=O)N(C)Cc1ccccc1 (centres undefined)	8%	8%	·	10µM*	?	·
Cc1cccc(-c2c3c(=O)n(C)c(=O)n(C)c3cn2-c2ccccc2O)c1	?	2%	9	8.3µM*	1.9µM*	11
O=C(c1cc(-c2ccc(Cl)cc2)on1)N1CCc2ccccc2C1	3%	0%[46.1 µM]	-3	18%	3%	-9
Nc1nnc(COc2ccc(Br)cc2Br)s1	29%	?	21*	42%	60%	92*
CCN1CCN(c2ccc(S(=O)(=O)N3CCCCC3)cc2NC(=O)c2cccc(Cl)c2)CC1	?	?	·	8.3µM*	?	·
Cc1cc2c(=O)n(Cc3ccco3)c(SCC(=O)N3CCCc4ccccc43)nc2s1	?	?	12*	·	?	5

Bioassay records as filed in PubChem BioAssay.
